# An excerpt weighted towards active compounds, which were near 3.5% of everything screened.
# Anthrax LF inh2: inhibitors of Bacillus anthracis lethal factor protease; multiplex microsphere protease cleavage assay, LF; inhibition, % at 10 µM; hit rate 0.12% among 360,000; AID 588501; in the data active means inhibition above about 30%; inconclusive means no clear call, values can overlap the other calls; further: plate controls were buffer without enzyme for full effect and enzyme alone for no effect
# Bead autofluor: counter-screen for toxin protease inhibitors: compound fluorescence. compound autofluorescence counterscreen, microsphere flow cytometry; stronger effect = higher value. fluorescence intensity (concentration not given with the values). hit rate 3.1% among 360,000. AID 624483; in the data active means fluorescence intensity above about 16000; inconclusive means no clear call, values can overlap the other calls
# BoNT A protease: inhibitors of Botulinum neurotoxin A light chain protease | multiplex microsphere protease substrate cleavage, flow cytometry | inhibition, % at 10 µM | hit rate 0.17% among 360,000; in the data active means inhibition above about 30%; inconclusive means no clear call, values can overlap the other calls; further: plate controls were buffer without enzyme for full effect and enzyme alone for no effect
# BoNT-F LC inh: BoNT F light chain protease inhibition. Multiplex microsphere protease cleavage assay, flow cytometry. inhibition, % at 10 µM. hit rate 0.22% among 360,000. AID 588497; in the data active means inhibition above about 35%, passing the limit was not always enough; inconclusive means no clear call, values can overlap the other calls; further: plate controls were buffer without enzyme for full effect and enzyme alone for no effect
# SARS 3CLpro inh-1: SARS-CoV 3CLpro protease inhibition. P0C6X7. recombinant SARS-CoV 3CLpro, quenched FRET peptide cleavage. hit rate 0.14% among 290,000. AID 1706. inhibition, % at 6 µM; in the data active means inhibition above about 12%
# SARS 3CLpro inh-2: SARS 3CLpro inhibition, confirmation assay; shares compounds with SARS 3CLpro inh-1; QFRET protease activity assay; inhibition, % at 6 µM; hit rate 36% among 380; AID 1879; in the data active means inhibition above about 13%
# BoNT-A LC CP1: inhibitors of Botulinum neurotoxin A light chain protease. shares compounds with BoNT-F LC inh. inhibition, % at 10 µM. AID 602139. hit rate 3% among 720. multiplex microsphere protease assay, flow cytometry; in the data active means inhibition above about 32%
# BoNT-F LC CP1: inhibitors of Botulinum neurotoxin F light chain protease. shares compounds with BoNT-F LC inh. multiplex microsphere protease cleavage assay, flow cytometry. inhibition, % at 10 µM. 720 tested, under 10 active
# Anthrax LF CP1: blocks anthrax lethal factor protease; AID 602142; inhibition, % at 10 µM; 720 tested, under 10 active; shares compounds with BoNT-F LC inh; multiplex microsphere protease cleavage assay, LF
# An asterisk follows results filed as active; u = inconclusive; x = no result given; + = active, no number. Unless noted, how the calls were made is not given here.
SMILES,Anthrax LF inh2,Bead autofluor,BoNT A protease,BoNT-F LC inh,SARS 3CLpro inh-1,SARS 3CLpro inh-2,BoNT-A LC CP1,BoNT-F LC CP1,Anthrax LF CP1
Cc1ccc(C(NC(=O)N2CCCCC2)=C(Cl)Cl)cc1F,0,2590,0,-3,3,x,x,x,x
O=C(CCl)N=c1sccn1Cc1ccc(Cl)cc1Cl,-5,4274,-1,1,33*,63*,x,x,x
Cc1cc2ccccc2n1CCNC(=O)C1CCCC1,7,909,163*,-99,1,x,1,0,0
Cc1ccc(C)c(OCCNc2ccc([N+](=O)[O-])cn2)c1,-4,3761,0,-8,2,x,x,x,x
COc1ccc2c(c1)CCCN2S(=O)(=O)c1ccc(Cl)cc1,37*,3742,1,-8,3,x,0,-11,-3
Cc1c(Cl)cnn1CC(=O)NC1C(=O)N2C(C(=O)O)=C(CSc3nnnn3C)CSC12 (centres undefined),-1,4154,0,-2,-2,x,x,x,x
CC(=O)c1cccc(OCCN2C(=O)NC(C)(C)C2=O)c1,-1,9543,0,-5,3,x,x,x,x
O=[N+]([O-])c1ccccc1/C=C/C=N/n1c(-c2ccco2)n[nH]c1=S,2,2055,0,0,15*,4,x,x,x
CC(CN1CCOCC1)C(=O)c1ccccc1 (centres undefined),-3,10526,0,-2,-2,x,0,2,-3
Cc1cc(C)cc(NS(=O)(=O)c2ccc3[nH]cc(C(=O)N4CCc5ccccc54)c(=O)c3c2)c1,0,2535,0,-5,14*,-2,x,x,x
Cc1ccc(S(=O)(=O)N(C)C)cc1NC(=O)c1cc(=O)c2ccccc2o1,-4,4350,2,0,-4,x,x,x,x
CC(=O)Nc1ccc(NC(=O)C/C(C)=N/NC(=O)COc2cc(C)c(Br)cc2Br)cc1,-7,3719,-2,-10,16*,1,x,x,x
Cc1cc(NC(=O)CSc2nnc(-c3ccncc3)n2C)n(-c2ccccc2)n1,70*,7628,8,u,6,x,1,3,4
Cc1ccccc1NC(=O)c1cccc(S(=O)(=O)Nc2cccc(C(=O)O)c2)c1,-2,3658,-3,u,0,x,-1,-1,-1
COc1ccc(CCNC(=O)Cn2nnc(-c3ccc(N4CCOCC4)cc3)n2)cc1OC,-5,10812,0,9,-5,x,x,x,x
O=C(Nc1ccccc1F)c1ccc(Br)o1,-1,3848,0,3,-1,x,x,x,x
O=c1c(/C=C(\O)c2ccccc2)nc2ccccc2n1-c1ccccc1,41*,17938*,61*,+,4,x,40*,36*,32*
COc1ccccc1Cn1c(=S)[nH]c2ccc(Br)cc2c1=O,31*,3774,2,-3,-5,x,-1,-4,-1
Cc1ccc(S(=O)(=O)Nc2cc(-c3ccccc3)nn2C)cc1Cl,0,6897,-2,-13,14*,9,x,x,x
CCCOC(=O)c1c(-c2ccc(C)cc2C)csc1NC(=O)C1C2CCC(O2)C1C(=O)O (centres undefined),2,2490,0,-1,12*,1,x,x,x
CC(C)CCn1c(N2CCN(Cc3ccccc3)CC2)nc2c1c(=O)[nH]c(=O)n2C,x,x,x,x,4,x,x,x,x
O=C(O)c1ccc(NS(=O)(=O)c2cccc(C(=O)Nc3cccc(C(=O)O)c3)c2)cc1,1,3557,-1,-10,-3,x,0,-1,-2
CCOC(=O)c1sc(N(Cc2ccccc2)C(=O)CCl)nc1C,-10,4676,0,5,6,x,x,x,x
O=C(NCc1cccs1)c1noc2c1CCCC2,-4,11822,-2,-4,-2,x,x,x,x
COCC(C)NS(=O)(=O)c1ccc(C(=O)NCCCn2ccc3ccccc32)cc1 (centres undefined),-1,3119,0,15,3,x,2,-8,3
SMILES,Anthrax LF inh2,Bead autofluor,BoNT A protease,BoNT-F LC inh,SARS 3CLpro inh-1,SARS 3CLpro inh-2,BoNT-A LC CP1,BoNT-F LC CP1,Anthrax LF CP1
Clc1ccc(CN2C3=NCCN3c3ccccc32)cc1Cl,0,23094*,0,-4,-5,x,x,x,x
O=C(Cc1c(F)cccc1Cl)NCCCn1ccnc1,-6,7345,0,-4,38*,-5,x,x,x
CC(=O)Nc1ccc(S(=O)(=O)N(CC(=O)NCC2CCCO2)Cc2ccccc2Cl)cc1 (centres undefined),1,3757,0,3,x,x,x,x,x
CC1CCN(S(=O)(=O)c2ccc3c(c2)c(=O)c(C(=O)NCc2cccs2)cn3C)CC1,-3,11099,-1,3,0,x,x,x,x
Cc1ccc(SC2=C(Sc3ccc(C)cc3)C(=O)c3ccccc3C2=O)cc1,-2,3959,-2,u,6,5,x,x,x
CCc1ccc(C(=O)CN2C(=O)C(C)N(c3ccc(C)cc3)C2=O)cc1 (centres undefined),0,2666,4,50*,0,x,0,-1,-4
O=C1/C(=C/c2ccc3c(c2)OCO3)Oc2cc(OCC(=O)N3CCC[C@H]3C(=O)O)ccc21,-1,5033,1,-6,4,x,x,x,x
Cc1ccc(SCCC(=O)Nc2ccccc2C(=O)NC2CCCCC2)cc1,0,2115,4,39*,-7,x,-3,-8,-1
Cc1ccc(C(=O)Nc2ccc(O)cc2C(=O)O)cc1,2,8453,4,33,4,x,3,1,-4
CC(=O)CSc1nnc(-c2ccc(S(=O)(=O)N3CCCC3)cc2)n1C,31*,3870,1,-10,-2,x,1,1,2
Cc1ccc(Oc2ncc(CN3CCOCC3)s2)cc1,-3,5694,0,5,0,x,x,x,x
Cc1snc(S(=O)(=O)/C(C#N)=N/Nc2cccc(C(F)(F)F)c2)c1C#N,3,2672,0,1,15*,2,x,x,x
CCC(C)(C)n1nnnc1C(c1cc2ccc(OC)cc2[nH]c1=O)N1CCCCC1 (centres undefined),-6,10987,2,3,-3,x,-2,0,-5
Cc1cc(C(=O)Nc2ccc(S(=O)(=O)Nc3onc(C)c3C)cc2)c(C)o1,-21,10628,30*,42*,-3,x,0,0,-1
COC(=O)c1nc(NC(=S)NC(=O)c2cccs2)sc1C,-3,5947,0,-3,4,x,x,x,x
COc1cccc(NC(=O)CN(C)C(=O)CCC(=O)c2cc(C)sc2C)c1,-2,4033,68*,u,x,x,0,-6,0
Cc1ccc(NC(CNS(=O)(=O)c2ccc(Cl)cc2)c2ccccc2)cc1 (centres undefined),-11,5870,-4,-58,13*,8,x,x,x
COC(=O)[C@@H](Cc1c[nH]c2ccccc12)NC(=O)c1cc(=O)[nH]c2ccccc12,-5,4649,0,6,14*,2,x,x,x
